Test results from article PMC4336329 (PLoS ONE, 2015).
In all, about 310,000 compounds went through this assay and about 2,200 (0.71%) showed an effect of 50% or more. Effects have a minus sign here. This excerpt belongs to a sample that is enriched for strong results.

Each compound was assayed against human ether-à-go-go-related gene (hERG) potassium channel (human, UniProt Q12809) (assay: primary screen, population patch clamp on CHO cells stably expressing hERG; higher = less effect of the substance).
Sequence of human ether-à-go-go-related gene (hERG) potassium channel (Q12809 whole entry, looked up): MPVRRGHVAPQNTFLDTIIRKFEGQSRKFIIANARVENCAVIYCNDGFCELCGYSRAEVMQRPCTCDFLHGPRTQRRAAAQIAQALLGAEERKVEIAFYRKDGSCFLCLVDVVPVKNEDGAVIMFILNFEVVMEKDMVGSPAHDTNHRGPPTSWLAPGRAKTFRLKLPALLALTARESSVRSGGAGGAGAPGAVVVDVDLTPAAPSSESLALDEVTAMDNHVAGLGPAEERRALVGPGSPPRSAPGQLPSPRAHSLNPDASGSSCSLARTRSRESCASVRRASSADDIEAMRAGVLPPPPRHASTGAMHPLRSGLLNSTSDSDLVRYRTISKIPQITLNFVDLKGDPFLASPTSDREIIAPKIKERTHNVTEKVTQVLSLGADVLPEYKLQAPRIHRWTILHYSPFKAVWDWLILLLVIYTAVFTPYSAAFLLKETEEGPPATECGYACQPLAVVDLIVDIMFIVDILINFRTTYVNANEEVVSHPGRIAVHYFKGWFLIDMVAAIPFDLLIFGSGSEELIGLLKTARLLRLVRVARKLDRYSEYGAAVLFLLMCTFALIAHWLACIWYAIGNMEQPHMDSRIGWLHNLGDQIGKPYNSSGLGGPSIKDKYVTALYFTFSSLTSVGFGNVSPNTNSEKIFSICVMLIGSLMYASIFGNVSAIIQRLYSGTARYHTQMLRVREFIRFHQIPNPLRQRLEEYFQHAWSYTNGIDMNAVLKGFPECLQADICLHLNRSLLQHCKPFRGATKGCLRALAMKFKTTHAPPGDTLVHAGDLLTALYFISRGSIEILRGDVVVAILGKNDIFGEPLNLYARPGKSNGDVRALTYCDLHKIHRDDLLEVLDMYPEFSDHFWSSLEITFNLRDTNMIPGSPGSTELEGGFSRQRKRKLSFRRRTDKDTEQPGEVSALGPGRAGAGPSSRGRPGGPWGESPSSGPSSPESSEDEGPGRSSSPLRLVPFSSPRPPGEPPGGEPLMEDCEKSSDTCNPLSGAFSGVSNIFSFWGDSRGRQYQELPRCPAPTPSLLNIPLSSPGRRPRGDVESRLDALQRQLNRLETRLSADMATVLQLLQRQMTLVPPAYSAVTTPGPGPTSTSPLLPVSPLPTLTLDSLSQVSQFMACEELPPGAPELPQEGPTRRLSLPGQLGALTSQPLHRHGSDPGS

Going from `CCN(CC)/C(=N\S(=O)(=O)c1ccccc1C)c1ccccc1` to `CC(=O)CC(c1ccccc1)c1c(O)c2ccccc2oc1=O.[Na]` (centres unmarked), the “hERG current change (%, negative = inhibition) at 1uM” value rises from -5.09% to 15.2%.

Compared with `Cc1nn2cc(-c3ccc(Cl)cc3)cnc2c1Cl`, `Cc1ccc(CSc2ccc3nnc(-c4cccnc4)n3n2)cc1` is lower in “hERG current change (%, negative = inhibition) at 1uM” value: 13.1% for the first, -70.6% for the second.

Compared with `CCOC(=O)c1cc2c(=O)n3cccc(C)c3nc2n(CCOC)c1=NC(C)=O`, `C=CCn1c(=N)c(C(=O)OCC)cc2c(=O)n3cccc(C)c3nc21` is lower in “hERG current change (%, negative = inhibition) at 1uM” value: 8.92% for the first, -73.7% for the second.

Going from `C=CCn1c(=N)c(C(=O)NCCCOC)cc2c(=O)n3cccc(C)c3nc21` to `CCn1c(=N)c(C(=O)NCCCOC)cc2c(=O)n3cccc(C)c3nc21`, the “hERG current change (%, negative = inhibition) at 1uM” value rises from -64.2% to -47%.

First: C=CCn1c(=N)c(C(=O)NCCCOC)cc2c(=O)n3ccccc3nc21
Second: CCOCCCn1c(=NC(C)=O)c(C#N)cc2c(=O)n3ccccc3nc21
The “hERG current change (%, negative = inhibition) at 1uM” value of the first is lower: -22.3% for the first, 11.7% for the second.

Compared with `O=C(Nc1ccccc1F)N(CCCN1CCOCC1)Cc1cc2cc3c(cc2[nH]c1=O)OCCO3`, `Cc1ccccc1S(=O)Cc1ccc(C(=O)NCCN2CCOCC2)o1` (centres unmarked) is higher in “hERG current change (%, negative = inhibition) at 1uM” value: 9.36% for the first, 25.5% for the second.

First: Cc1ccc(NC(=O)c2cc(N3C(=O)CCC3=O)ccc2N2CCOCC2)cc1
Second: Cc1ccc(NC(=O)c2cc(NC(=O)C3CC=CCC3C(=O)O)ccc2N2CCOCC2)cc1Cl (centres unmarked)
The “hERG current change (%, negative = inhibition) at 1uM” value of the first is lower: 5.52% for the first, 5.76% for the second.

First: COc1ccc(CN(C)S(=O)(=O)c2nnc(NC(=O)c3cccc(F)c3)s2)cc1OC
Second: O=C(CSc1ccc2nnc(-c3ccccn3)n2n1)Nc1cccc(F)c1
The “hERG current change (%, negative = inhibition) at 1uM” value of the first is higher: 6.86% for the first, -7.83% for the second.

Compared with `CSc1nc(-c2ccco2)cc(C(F)(F)F)c1C#N`, `CSc1nc2ccccc2cc1/C=C(\C#N)c1ccccc1` is lower in “hERG current change (%, negative = inhibition) at 1uM” value: 12% for the first, 9.25% for the second.

Compared with `CCOC(=O)N1CCN(C(=O)C2CCCN(c3nc4ccc(OCC)cc4s3)C2)CC1` (centres unmarked), `Cc1ccc2nc(NC(=O)C3CCCN(S(=O)(=O)c4cccnc4)C3)sc2c1` (centres unmarked) is higher in “hERG current change (%, negative = inhibition) at 1uM” value: -3.97% for the first, 7.66% for the second.

Going from `O=C(CSc1nnc(-c2ccc(Br)cc2)n1CCc1ccccc1)NC1CCS(=O)(=O)C1` (centres unmarked) to `COc1ccccc1-c1nnc(SCC(=O)NC2CCS(=O)(=O)C2)n1CCc1ccccc1` (centres unmarked), the “hERG current change (%, negative = inhibition) at 1uM” value rises from -60.7% to 11.2%.

First: CCn1c(SCC(=O)NC2CCS(=O)(=O)C2)nnc1-c1ccccc1 (centres unmarked)
Second: CC(C)CN(C(=O)CSc1nnc2ccccn12)C1CCS(=O)(=O)C1 (centres unmarked)
The “hERG current change (%, negative = inhibition) at 1uM” value of the first is lower: 6.72% for the first, 8.69% for the second.

First: COc1ccc(C2(c3cccc(O)c3OC)CCN(C(C)=O)CC2)cc1O
Second: COc1ccc(NS(=O)(=O)c2cccs2)cc1S(=O)(=O)N1CCOCC1
The “hERG current change (%, negative = inhibition) at 1uM” value of the first is higher: 17.8% for the first, 14.7% for the second.

Compared with `CCOCCCn1c(=NC(=O)c2cccs2)c(C#N)cc2c(=O)n3ccccc3nc21`, `CC(C)OCCCn1c(=NC(=O)c2cccs2)c(C#N)cc2c(=O)n3ccccc3nc21` is lower in “hERG current change (%, negative = inhibition) at 1uM” value: -49.3% for the first, -67.1% for the second.

First: CC(=O)N=c1c(C#N)cc2c(=O)n3ccccc3nc2n1CCCOC(C)C
Second: CCCCCn1c(=NC(C)=O)c(C#N)cc2c(=O)n3ccccc3nc21
The “hERG current change (%, negative = inhibition) at 1uM” value of the first is higher: 8.03% for the first, 0.0455% for the second.

Going from `CC(C)OCCCn1c(=NC(=O)c2ccncc2)c(C#N)cc2c(=O)n3ccccc3nc21` to `O=C(CSc1nnc(-c2ccccc2Br)o1)Nc1cccc2ccccc12`, the “hERG current change (%, negative = inhibition) at 1uM” value rises from -63.4% to 3.82%.

Going from `Cc1cc(C(=O)CN2C(=O)NC3(CCCCC3)C2=O)c(C)n1-c1ccc2c(c1)OCO2` to `O=C(NCCS(=O)(=O)N1CCC2(CC1)OCCO2)c1ccc(F)cc1`, the “hERG current change (%, negative = inhibition) at 1uM” value rises from 5.94% to 13.2%.

Compared with `C=CCN(CC=C)C(=O)C(=O)c1ccn(-c2c(C)csc2C(=O)OC)c1`, `CCN(CC)C(=O)C(=O)c1ccn(-c2c(C)csc2C(=O)OC)c1` is higher in “hERG current change (%, negative = inhibition) at 1uM” value: -59.3% for the first, 7.53% for the second.

Compared with `COC(=O)c1scc(C)c1-n1ccc(C(=O)C(=O)N(C)C)c1`, `COc1ccc(CNC(=O)c2ccccc2C(=O)O)cc1` is lower in “hERG current change (%, negative = inhibition) at 1uM” value: 9.29% for the first, 0.458% for the second.

Going from `CC(C)(C)CN1CCNC(=O)C1CC(=O)NCCc1cnn(-c2ccccc2)c1` (centres unmarked) to `COc1ccccc1S(=O)(=O)Cc1ccc(C(=O)NCCN2CCCC2)o1`, the “hERG current change (%, negative = inhibition) at 1uM” value rises from 5.53% to 14.2%.

First: CSc1sc(C(=O)Nc2ccc(F)cc2F)c2c1C=CCC2
Second: CCN(CC(=O)Nc1c(F)cccc1F)C(=O)c1ccc(C#N)cc1
The “hERG current change (%, negative = inhibition) at 1uM” value of the first is higher: 11.8% for the first, 8.99% for the second.

Compared with `O=C(Nc1ccccc1)N1CCN(c2ncccn2)CC1`, `c1ccc(CN2CCN(Cc3c[nH]c4ccccc34)CC2)cc1` is higher in “hERG current change (%, negative = inhibition) at 1uM” value: 6.7% for the first, 15.3% for the second.

Compared with `c1ccc(CCCN2CCOCC2)cc1`, `OC1(Cc2cc(-c3ccccc3)no2)CCN(CCCc2ccccc2)CC1` is lower in “hERG current change (%, negative = inhibition) at 1uM” value: 22.1% for the first, -55.5% for the second.

Compared with `COc1cccc(-c2cc(CC3(O)CCN(CCCc4ccccc4)CC3)on2)c1`, `COc1ccccc1S(=O)(=O)Cc1ccc(C(=O)NCCCN2CCN(c3ccc(F)cc3)CC2)o1` is lower in “hERG current change (%, negative = inhibition) at 1uM” value: -39.3% for the first, -68.3% for the second.

First: O=C(NCCCN1CCCC1)c1ccc(CS(=O)(=O)c2ccc(Cl)cc2)o1
Second: O=C(NCCN1CCCCCC1)c1ccc(CS(=O)(=O)c2ccc(Br)cc2)o1
The “hERG current change (%, negative = inhibition) at 1uM” value of the first is higher: 18.1% for the first, -37.9% for the second.

First: COc1ccccc1S(=O)(=O)Cc1ccc(C(=O)NCCN2CCCCCC2)o1
Second: O=C(NCCN1CCOCC1)c1ccc(CS(=O)(=O)c2ccc(Br)cc2)o1
The “hERG current change (%, negative = inhibition) at 1uM” value of the first is higher: 9.15% for the first, -0.189% for the second.

Going from `O=C(NCCN1CCN(Cc2ccccc2)CC1)c1ccc(CS(=O)(=O)c2ccc(Br)cc2)o1` to `COc1ccc(N2CCN(CCCNC(=O)c3ccc(CS(=O)(=O)c4ccc(Cl)cc4)o3)CC2)cc1`, the “hERG current change (%, negative = inhibition) at 1uM” value falls from -50.5% to -71.2%.

Compared with `COc1ccc(N2CCN(CCCNC(=O)c3ccc(CS(=O)(=O)c4ccc(OC)cc4)o3)CC2)cc1`, `COc1ccc(CN2CCN(Cc3c[nH]c4ccccc34)CC2)cc1.O=C(O)C(=O)O` is higher in “hERG current change (%, negative = inhibition) at 1uM” value: -43.1% for the first, -27.2% for the second.

Going from `CSc1nc2nc3c(c(=O)n2[nH]1)CCC3` to `CCOC(=O)c1sc2nc[nH]c(=O)c2c1C`, the “hERG current change (%, negative = inhibition) at 1uM” value rises from 1.88% to 12.6%.

Compared with `Cc1cc2c(cc1C)[n+](C)cn2CC(O)COCC1CC=CCC1.[I-]` (centres unmarked), `CCOC(=O)Cn1ncc2c3ccccc3n(CC(=O)OCC)c2c1=O` is higher in “hERG current change (%, negative = inhibition) at 1uM” value: 11% for the first, 13.4% for the second.

First: Cc1ccc(C(=O)Nc2cccc(-c3ccc(N4CCOCC4)nn3)c2)cc1
Second: Cc1ccc(CSc2nnc3ccc(-c4ccncc4)nn23)cc1
The “hERG current change (%, negative = inhibition) at 1uM” value of the first is higher: 4.57% for the first, -3.17% for the second.

First: COc1cc(SC)ccc1C(=O)OCC(=O)NC1CCCC1
Second: CCOc1ccc(CN2CCN(Cc3c[nH]c4ccccc34)CC2)cc1.O=C(O)C(=O)O
The “hERG current change (%, negative = inhibition) at 1uM” value of the first is higher: 9.49% for the first, -85.8% for the second.

First: c1ccc(CSc2nnc3ccc(-c4ccncc4)nn23)cc1
Second: Fc1ccc(CSc2nnc3ccc(-c4ccncc4)nn23)cc1
The “hERG current change (%, negative = inhibition) at 1uM” value of the first is higher: -12% for the first, -61.2% for the second.

First: Fc1cccc(CSc2ccc3nnc(-c4ccccn4)n3n2)c1
Second: Cc1cccc(CSc2ccc3nnc(-c4ccccn4)n3n2)c1
The “hERG current change (%, negative = inhibition) at 1uM” value of the first is higher: -50.2% for the first, -58.9% for the second.

Compared with `c1ccc(CSc2ccc3nnc(-c4ccccn4)n3n2)cc1`, `Fc1ccc(CSc2ccc3nnc(-c4ccccn4)n3n2)cc1` is lower in “hERG current change (%, negative = inhibition) at 1uM” value: -26.6% for the first, -92.9% for the second.

First: Fc1ccc(CSc2ccc3nnc(-c4cccnc4)n3n2)cc1
Second: Cc1cccc(CSc2ccc3nnc(-c4cccnc4)n3n2)c1
The “hERG current change (%, negative = inhibition) at 1uM” value of the first is lower: -31.8% for the first, -16% for the second.

First: Fc1cccc(Cl)c1CSc1ccc2nnc(-c3ccccn3)n2n1
Second: Brc1ccc(CSc2ccc3nnc(-c4ccccn4)n3n2)cc1
The “hERG current change (%, negative = inhibition) at 1uM” value of the first is higher: 1.37% for the first, -12.7% for the second.

Compared with `Cc1cc[n+](CC(=O)Nc2cc(C(F)(F)F)ccc2Cl)cc1.[Cl-]`, `Cc1cccc(CSc2nnc(-c3ccccn3)n2N)c1` is higher in “hERG current change (%, negative = inhibition) at 1uM” value: 5.29% for the first, 9.76% for the second.

Going from `Cc1cccc(CSc2ccc3nnc(-c4cccs4)n3n2)c1` to `O=C(CSc1nnc(-c2ccccc2Br)o1)Nc1nncs1`, the “hERG current change (%, negative = inhibition) at 1uM” value falls from 5.73% to -63.5%.

Going from `O=C(/C=C/c1ccco1)Nc1cccc(S(=O)(=O)N2CCOCC2)c1` to `CC(C)Sc1nnc(-c2ccc(S(=O)(=O)N3CCOCC3)cc2)n1C`, the “hERG current change (%, negative = inhibition) at 1uM” value rises from -5.85% to 7.81%.

Compared with `Brc1ccc(CN2CCN(Cc3c[nH]c4ccccc34)CC2)cc1.O=C(O)C(=O)O`, `O=[N+]([O-])c1ccc(CN2CCN(Cc3c[nH]c4ccccc34)CC2)cc1` is lower in “hERG current change (%, negative = inhibition) at 1uM” value: -22% for the first, -73.7% for the second.

Going from `O=C(O)C(=O)O.O=[N+]([O-])c1ccc(S(=O)(=O)N2CCN(Cc3c[nH]c4ccccc34)CC2)cc1` to `COc1ccc(NS(=O)(=O)c2ccc(NS(C)(=O)=O)cc2)cc1`, the “hERG current change (%, negative = inhibition) at 1uM” value rises from -10.1% to 6.82%.

Going from `CCN(CC)Cc1cc(NC2=NS(=O)(=O)c3ccccc32)ccc1OC(=O)C(C)C.Cl` to `O=C(CSc1nnc(-c2ccncc2)o1)Nc1nncs1`, the “hERG current change (%, negative = inhibition) at 1uM” value rises from 5.53% to 15.3%.
